About 83,000 compounds went through this panel and 20% of them were active in at least one assay; those are over-represented in the sample as a whole.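 Percent growth is the endpoint: 0 to 100 indicates growth inhibition (40 means 60% inhibition), 0 means no net growth, and negative values indicate cell death.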 Values without a mark were called inactive. Calls of active or inactive are those of the source. Rule for the calls: active = growth percent below 10; inactive = the rest.

The assay deals with HL-60(TB) leukemia. Description: NCI-60 one-dose screen, 48 h (100 = growth as untreated, 0 = no growth, -100 = all killed). Conditions: 10 µM unless noted.
Turning to `O=C(C[C@@]1(O)C(=O)Nc2c(Cl)ccc(Cl)c21)c1ccc(C2CC2)cc1`, the growth was -17.8% (active). The same measure for `Cc1cn2c(/C=C3/C(=O)Nc4c3ccc3ccccc43)c(C(F)(F)F)nc2s1`: 1.47% (active); for `CN1CCN(CCCOc2ccc3ncnc(Nc4ccc(Oc5cccc(F)c5)c(Cl)c4)c3c2)CC1`: -47.3% (active).

For `Nc1ncc(-c2cnn(C3CCNCC3)c2)cc1-c1nc2ccccc2o1`, the growth was -55.5% (active). For the molecule `O=C1C2C(c3cccs3)C=C(c3ccc(Cl)cc3)N2C(=S)N1c1ccccc1` (stereo not given), the growth is 99.8%.

As to `CCOC(=O)CCCS(C)(=O)=O`, the growth is 117%. Turning to `O=C(Cn1nncc1CN1C(=O)CSC1=O)Nc1ccc(F)cc1`, the growth was 100%. Turning to `COc1ccc(S(=O)(=O)Oc2ccc(-c3sc4cc(OS(=O)(=O)c5ccc(OC)cc5)ccc4c3C(=O)c3ccc(OCCN4CCCCC4)cc3)cc2)cc1`, the growth is 91.1%.

Consider `Cc1cc2c(C)c3cc(C)c(N)cc3nc2cc1N`, for which the growth is 19%.

Consider `CCOC(=O)c1c2c(n3ccc(NC(=O)CCN4CCCC4)cc13)C(=O)c1ncccc1C2=O`, for which the growth was -34.2% (active).

For the molecule `NNC(=S)N/N=C/c1ccccn1`, the growth is 1% (active). Regarding `C=CCn1c(SCC(=O)Nc2ccc(C(=O)/C=C/c3ccc(OC)cc3)cc2)nnc1-c1ccc(OC)c(OC)c1`, the growth was 58.5%. As to `Cc1cc(Cl)ccc1Nc1nc(C(F)(F)F)ccc1C(=O)N/N=C/c1ccc(F)cc1`, the growth is -35.6% (active).

Turning to `COc1cc(-c2nc3ccc(C)cc3[nH]2)ccc1OCC(=O)N=Nc1c(O)[nH]c2ccc(Cl)cc12`, the growth is -55.6% (active). The value for `CN(C)CC1C(=O)O[C@H]2[C@H]1CC/C(COC(=O)NCc1ccc(Cn3c(=O)sn(CCCI)c3=O)cc1)=C\CC[C@@]1(C)O[C@@H]21` (stereo not given in full) was -36.5% (active). The same measure for `O=C(O)c1cn(C2CC2)c2cc(N3CCN(C(=O)Nc4nc(-c5ccccc5)cs4)CC3)c(F)cc2c1=O`: 3.14% (active). The same measure for `CCN(CC)CCCC(C)Nc1c2c(nc3ccc(OC)cc13)CCCC2` (stereo not given): 80.3%.

In the case of `COC(=O)CCCCN=Cc1c(O)c(O)c(C(C)C)c2cc(C)c(-c3c(C)cc4c(C(C)C)c(O)c(O)c(C=NCCCCC(=O)OC)c4c3O)c(O)c12`, the growth was 10.9%. The value for `Cc1ccccc1COc1ccc(-c2ccnn2-c2ccc(Cl)cc2)cc1` was 13.3%; that for `CC(COC(=O)c1ccccc1)N1CC2CCC(C1)O2` (stereo not given) was 101%; that for `Nc1c2ccccc2nc2ccccc12` (tested in a mixture with another compound) was 26.8%. The value for `N=c1nc(N)ncn1-c1ccccc1` was 110%; that for `O=C(O)c1cccc(N/C=C/C(=O)c2cc3cc(Br)ccc3oc2=O)c1` was 99.8%. As for `CC(=O)OCC1OC(n2cnc3c(=S)nc(N)[nH]c32)C(OC(C)=O)C1OC(C)=O` (stereo not given), the growth was 81.2%.

Consider `Cc1cc(Cl)ccc1Nc1nc(C(F)(F)F)ccc1C(=O)N/N=C/c1cccc(O)c1`, for which the growth is 4.08% (active). The value for `COc1ccc(/C=C2\CCC3C(CCCC34OCCO4)C2=O)cc1` (stereo not given) was 78.3%; that for `CNC(=O)c1cc(Cn2nc(C)c(NC(=O)Nc3ccc(Cl)c(C(F)(F)F)c3)c2C)ccn1` was 103%; that for `COc1cccc2c1O/C(=C\c1ccc([N+](=O)[O-])s1)C2=O` was 39%. For the molecule `Cn1c(=O)c2c(nc(Br)n2CC(=O)Nc2ccc(F)cc2)n(C)c1=O`, the growth was 95.3%. As for `O[C@@H]1CO[C@H]2[C@@H]1OC[C@@H]2O`, the growth was 98%.

Turning to `CCCCOC(=O)/C=C\C(=O)NC(N)=O`, the growth was 56.8%.

As to `C#CCOc1ccc(C2=NN(CC3CC3)C3N=C(Cl)c4ncn(CC5CC5)c4N23)cc1OCC#C` (stereo not given), the growth is 99.1%. Consider `CCCCN(CCCC)Cc1c(C)[nH]c2cc(OC)ccc2c1=O`, for which the growth was 94.1%.

On to `CC1=C2CC/C(C)=C/CC[C@]3(C)O[C@H]3CC/C(C)=C/[C@H]2OC1`, for which the growth was 86.5%. Regarding `COc1ccc(/C=C2\N=C(Nc3ccccc3)N(NC(=O)c3ccccn3)C2=O)cc1`, the growth is 97.7%. The value for `CC1(C)C(=O)CC[C@]2(C)[C@H]3C(=O)C=C4[C@@H]5C[C@@](C)(C(=O)NCCNCCN)CC[C@]5(C)CC[C@@]4(C)[C@]3(C)CC[C@@H]12` was 90.1%; that for `Cc1ccccc1CCO` was 100%.

Consider `CCc1ccccc1-n1c(-c2ccc(OC)cc2)cc(-c2ccc(OC)cc2)c(C#N)c1=O`, for which the growth was 121%. The value for `O=C(CCc1nnco1)c1nc2ccc([N+](=O)[O-])cc2[nH]1` was 120%; that for `C#CCSc1nnnn1-c1ccccc1` was 92.7%.

The record behind these values is PubChem BioAssay (NCI).
